In general, inhibition refers to the change of the read-out against control, counted positive when it falls.

This is an account of results in ChEMBL document CHEMBL3433997, “St. Jude Leishmania screening dataset” (2016).

Holding throughout (type): functional
Assay [1] has as its target Solute carrier family 2, facilitated glucose transporter member 1 (Homo sapiens) (UniProt P11166). As to the kind of experiment: ST_JUDE_LEISH: Cytotoxicity at 2uM final concentration against transgenic Leishmania Mexicana promastigotes LmGLUT1 that are glucose transport deficient and complemented with the human glucose transporter GLUT1. Activity is measured by DNA content using SYBR green in vitro.

In assay [2] the target is Hexose transporter 1 (Plasmodium falciparum) (UniProt O97467). Kind of assay: ST_JUDE_LEISH: Cytotoxicity at 2uM final concentration against transgenic Leishmania Mexicana promastigotes LmPfHT that are glucose transport deficient and complemented with the Plasmodium falciparum hexose transporter. Activity is measured by DNA content using SYBR green in vitro.
In assay [3] the target is Glucose transporter (Leishmania mexicana) (UniProt O61059). Kind of assay: ST_JUDE_LEISH: Cytotoxicity at 2uM final concentration against transgenic Leishmania Mexicana promastigotes LmGT2 that are glucose transport deficient and complemented with the L. Mexicana glucose transporter 2. Activity is measured by DNA content using SYBR green in vitro.

Chain of Solute carrier family 2, facilitated glucose transporter member 1 (Homo sapiens) (P11166 whole entry): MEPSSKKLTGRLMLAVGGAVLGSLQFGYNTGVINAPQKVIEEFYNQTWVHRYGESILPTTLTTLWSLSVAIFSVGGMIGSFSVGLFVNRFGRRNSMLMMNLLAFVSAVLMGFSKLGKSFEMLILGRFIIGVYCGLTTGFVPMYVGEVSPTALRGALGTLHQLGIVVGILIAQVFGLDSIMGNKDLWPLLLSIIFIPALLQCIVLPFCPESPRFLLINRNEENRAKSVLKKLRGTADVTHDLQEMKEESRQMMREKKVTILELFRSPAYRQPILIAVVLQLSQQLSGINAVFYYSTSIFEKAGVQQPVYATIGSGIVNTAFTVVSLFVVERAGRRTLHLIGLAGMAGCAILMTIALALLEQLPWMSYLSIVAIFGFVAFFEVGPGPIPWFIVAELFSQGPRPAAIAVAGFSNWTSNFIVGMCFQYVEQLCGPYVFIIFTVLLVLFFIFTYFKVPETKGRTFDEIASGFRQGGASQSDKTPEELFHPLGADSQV

On to `O=C(/C=C/c1ccc(C(F)(F)F)cc1)NCCCCCN1CCCN(C(=O)Nc2ccc(Cl)c(C(F)(F)F)c2)CC1`, for which the inhibition is -0.16% in assay [1], 0.4% in assay [2] and 0.66% in assay [3].

In the case of `Cc1noc(C)c1-c1cccc(CNCc2cccc(-c3cccc(-c4nc5cc(F)ccc5[nH]4)c3)c2)c1`, the inhibition in assay [1] is -2.23%; in assay [2], 5%; in assay [3], 0.55%.

Take `Cc1cccc2nc(-c3ccc(-c4ccc(NC(=O)C(C)CN(C)C)cc4)s3)[nH]c12` (stereo unspecified): the inhibition in assay [1] came to 4.89%; in assay [2], 6.11%; in assay [3], 3.65%.

Turning to `Cc1cccc2nc(-c3cccc(-c4ccc(NC(=O)COc5ccccc5C(N)=O)cc4)c3)[nH]c12`, the figures for the inhibition in assay [1], in assay [2] and in assay [3] were 4.4%, 4.11% and 5.02%, respectively.

For the compound `Oc1ccc(CCNCCCCCCNCCc2ccc(Br)cc2)cc1O`, the figures for the inhibition in assay [1], in assay [2] and in assay [3] were 3.51%, 2.35% and 0.85%, respectively.

For the compound `COc1ccc(Br)cc1/C=C/C(=O)Nc1cccc(C2CCN(C)CC2)c1`, the results for the inhibition in assay [1], in assay [2] and in assay [3] were 3.43%, 0.87% and 4.16%, respectively.

`N=C(/N=C(/NCCCCCCN/C(=N/C(=N)NCc1ccc(Cl)c(Cl)c1)N1CCCCC1)N1CCCCC1)NCc1ccc(Cl)c(Cl)c1`: the inhibition in assay [1] amounted to 8.42%; in assay [2] it was 9.68%; in assay [3], 8.06%.

On to `CC(=O)Nc1ccc(CN2CCC(NC(=O)c3ccc(-c4ccc(N(C)C)cc4)s3)CC2)cc1`, for which the figures for the inhibition in assay [1], in assay [2] and in assay [3] were 2.06%, 1.82% and 2.63%, respectively.

Regarding `CC1(C)NC(N)=NC(=N)N1OCC1CCCCC1`, the figures for the inhibition in assay [1], in assay [2] and in assay [3] were -0.1%, 1.24% and 0.75%, respectively.

On to `CCOc1ccc(C(=O)Nc2ccc(-c3nc4ccccc4[nH]3)cc2)cc1[N+](=O)[O-]`, for which the inhibition in assay [1] is 1.79%; in assay [2], 2.52%; in assay [3] it was 1.46%.

As for `COC(=O)c1ccc(OCC(O)CO)cc1O` (stereo unspecified), the results for the inhibition in assay [1], in assay [2] and in assay [3] were 0.55%, 2.14% and -0.04%, respectively.

Consider `CCN(CC)CCCNc1c2ccccc2nc2ccccc12`, for which the inhibition in assay [1] came to 23.4%; in assay [2], 22.3%; in assay [3], 16.5%.

`COc1ccc2nc(C)cc(N/N=C/c3cccc([N+](=O)[O-])c3)c2c1`: the figures for the inhibition in assay [1], in assay [2] and in assay [3] were 8.97%, 7.38% and 7.7%, respectively.

With `Cc1cc(O)c(-c2ccc(S(=O)(=O)c3ccc(Cl)cc3)cc2)c(C)n1`, the inhibition came to 0.09% in assay [1], 0.81% in assay [2] and 1.44% in assay [3].

For `COc1ccccc1C1CCN(C2CCC(NC(=O)c3cc4ccccc4[nH]3)CC2)CC1` (stereo unspecified), the inhibition is -0.02% in assay [1], -0.24% in assay [2] and 2.29% in assay [3].

On to `COc1ccccc1-n1ccnc1SCC(=O)Nc1cc(C(F)(F)F)ccc1Cl`, for which the inhibition in assay [1] is -3.59%; in assay [2], -0.64%; in assay [3] it was -1.83%.

Regarding `O=C(Nc1ccc([N+](=O)[O-])cc1)c1nn(-c2ccccc2)cc1/N=C/c1cccc(O)c1`, the inhibition in assay [1] is -0.62%; in assay [2], -1.47%; in assay [3], -1.45%.

For `NC(=O)c1cccc(C(=O)Nc2cccc(-c3cccc(-c4nc5cc(F)ccc5[nH]4)c3)c2)c1`, the inhibition in assay [1] was -0.39%; in assay [2], 0.68%; in assay [3], -0.72%.

Regarding `Cn1nc(-c2ccc(Cl)cc2)c2cc(C(=O)NCCN3CCOCC3)sc21`, the results for the inhibition in assay [1], in assay [2] and in assay [3] were -0.16%, 1.5% and -0.52%, respectively.

With `COc1ccc2nccc([C@@H](O)CN3CCC(NC(=O)c4cc5ccccc5[nH]4)CC3)c2c1`, the inhibition was found to be 36% in assay [1], 55.7% in assay [2] and 38.7% in assay [3].

As to `O=C(NCc1ccc(Cl)c(Cl)c1)c1ccc(C2CCCN(Cc3ccc4[nH]cnc4c3)C2)cc1` (stereo unspecified), the inhibition in assay [1] came out at 5%; in assay [2], 9.77%; in assay [3], 6.17%.

For `CC(C)(C)c1cc2cc(Nc3ccnc4cc(-c5nccs5)ccc34)ccc2[nH]1`, the inhibition in assay [1] was 6.8%; in assay [2], 7.87%; in assay [3], 5.41%.

In the case of `CCCNCc1ccc(-c2ccc(CN(Cc3ccc4c(c3)OCO4)C(=O)[C@H]3CCCO3)cc2)nc1`, the inhibition stood at 13.6% in assay [1], 10.6% in assay [2] and 8.76% in assay [3].

As to `CS(=O)(=O)c1cccc(-c2cnc(N)c3cc(-c4cccc(F)c4)ccc23)c1`, the inhibition in assay [1] was determined as 1.57%; in assay [2] it was 1.63%; in assay [3], 0.94%.

`O=C(NCC1CCN(Cc2cccc(F)c2)C1)c1cc(-c2cccc(C(F)(F)F)c2)cs1` (stereo unspecified): the inhibition was -1.66% in assay [1], -2.49% in assay [2] and 2.59% in assay [3].

Consider `O=C(CSc1nc2ccccc2c(=O)n1CC1CCCO1)Nc1cc(C(F)(F)F)ccc1Cl` (stereo unspecified), for which the inhibition worked out at 9.97% in assay [1], 9.45% in assay [2] and 6.14% in assay [3].

As to `CCc1cn(CCOC)c2ccc(C(=O)N[C@@H](Cc3ccccc3)[C@H](O)CNC(C)(C)CCCC(C)C)cc12`, the inhibition in assay [1] was 0.24%; in assay [2], 1.3%; in assay [3] it was 1.51%.

In the case of `CCN1CCC(NCc2ccc(-c3ccc(Cl)cc3)cc2)CC1`, the values for the inhibition in assay [1], in assay [2] and in assay [3] were 23.6%, 11% and 7.91%, respectively.

As for `Oc1ccc(Cl)cc1-c1cc(C(F)(F)F)nc(-c2ccccc2)n1`, the inhibition in assay [1] came to 7.04%; in assay [2] it was 5.96%; in assay [3] it was 8.28%.

Turning to `CN1CCN(CCCNCc2ccc(Nc3nccc(Nc4ccc(Oc5ccccc5)cc4)n3)cc2)CC1`, the figures for the inhibition in assay [1], in assay [2] and in assay [3] were 0.09%, 1.17% and 1.48%, respectively.

Take `O=S(=O)(c1cccc2cccnc12)N1CCN(C2CCCCC2)CC1`: the inhibition in assay [1] amounted to 8.16%; in assay [2] it was 8.51%; in assay [3], 7.83%.

`CC1CN(C(=O)c2sc3ccccc3c2Cl)CC(C)O1` (stereo unspecified): the inhibition was -2.33% in assay [1], 0.96% in assay [2] and 0.74% in assay [3].

In the case of `Fc1ccc2[nH]c(-c3ccc(-c4ccc(CN5CCN(CCN6CCOCC6)CC5)cc4)s3)nc2c1`, the inhibition is 6.46% in assay [1], 2.96% in assay [2] and 1.83% in assay [3].

Take `O=C(OCC1CCN(Cc2ccccc2)C1)c1ccc(Cl)cc1` (stereo unspecified): the inhibition turned out to be 0.47% in assay [1], 1.6% in assay [2] and 2.14% in assay [3].

For `COc1ccc2cc(C(=O)NC3CCC(CCN4CCc5cc(C#N)ccc5C4)CC3)[nH]c2c1` (stereo unspecified), the inhibition in assay [1] turned out to be 3.48%; in assay [2] it was 0.58%; in assay [3], 3.6%.

With `Nc1c2c(nc3ccc(NC(=O)CCCCCCc4ccccc4)cc13)CCCC2`, the inhibition was -2.4% in assay [1], -2.24% in assay [2] and -3.57% in assay [3].

As for `Cc1[nH]cnc1CSCCN/C(=N\C#N)NCCCCCCCCN/C(=N/C#N)NCCSCc1nc[nH]c1C`, the inhibition in assay [1] came out at 2.45%; in assay [2], 2.15%; in assay [3], 2.98%.
